Experiment [1] is described as follows: compounds binding Alexa647 anti-His antibody – biochemical, small-molecule microarray, 635 nm fluorescence, artefact control for SMM control protein annotation, primary screen (AID 1128).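 Note: score merges feature fluorescence with signal-to-noise for each printed compound spot.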 The conditions noted are these: higher = more signal.
The subject of experiment [2] is Human papillomavirus type 1a E7 protein (residues 1-88). As to the kind of experiment: HPV1a E7 small-molecule binders, primary screen, biochemical, small-molecule microarray, residues 1-88, 635 nm (AID 1129). The conditions noted are these: small-molecule microarray binding, fluorescence 635 nm; higher = more signal.
Experiment [3] concerns the target Focal adhesion kinase 1 (Homo sapiens) (UniProt Q05397). The experiment can be described thus: PTK2 protein binding on printed compound slides – biochemical, small-molecule microarray, 635/667 nm fluorescence, BSA, DTT, primary screen (AID 1130).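 Note: composite of spot emission at 667 nm and signal to noise over triplicate slides.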 The conditions noted are these: 635 nm fluorescence, higher = more signal.
The subject of experiment [4] is Fibrinogen (Alexa647-labelled). The experiment can be described thus: Alexa647-fibrinogen binding to printed small molecules – biochemical, small-molecule microarray, 635/667 nm fluorescence, artefact control for SMM control-protein annotation, profiling panel (AID 1131).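 Note: z-score merges 667 nm fluorescence with per-spot signal-to-noise over triplicate slides.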 The conditions noted are these: fibrinogen-A647 binding fluorescence, higher = more signal.
The target of experiment [5] is Follistatin (Homo sapiens) (UniProt P19883). As to the kind of experiment: FST protein binding to printed compounds – biochemical, small-molecule microarray, 635/667 nm fluorescence, primary screen (AID 1132). The conditions noted are these: 635 nm fluorescence, higher = more signal.
Sequence of Follistatin (Homo sapiens) (P19883 whole entry, looked up): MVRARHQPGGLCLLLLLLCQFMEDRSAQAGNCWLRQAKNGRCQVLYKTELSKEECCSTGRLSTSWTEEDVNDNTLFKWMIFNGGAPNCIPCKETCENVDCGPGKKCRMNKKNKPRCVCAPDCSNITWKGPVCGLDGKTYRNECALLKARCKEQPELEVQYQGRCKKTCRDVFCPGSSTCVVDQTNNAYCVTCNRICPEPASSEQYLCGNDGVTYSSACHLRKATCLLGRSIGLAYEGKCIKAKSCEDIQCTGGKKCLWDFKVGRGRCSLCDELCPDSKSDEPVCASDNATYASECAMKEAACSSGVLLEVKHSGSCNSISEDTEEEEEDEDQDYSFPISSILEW
For experiment [6], the target named is Fibroblast growth factor 2 (Homo sapiens) (UniProt P09038). The experiment can be described thus: basic fibroblast growth factor binding to printed compounds – biochemical, small-molecule microarray, 635/667 nm fluorescence, primary screen (AID 1133). The conditions noted are these: FGF2, fluorescence 635/667, higher = more signal.
Sequence of Fibroblast growth factor 2 (Homo sapiens) (P09038 whole entry, looked up): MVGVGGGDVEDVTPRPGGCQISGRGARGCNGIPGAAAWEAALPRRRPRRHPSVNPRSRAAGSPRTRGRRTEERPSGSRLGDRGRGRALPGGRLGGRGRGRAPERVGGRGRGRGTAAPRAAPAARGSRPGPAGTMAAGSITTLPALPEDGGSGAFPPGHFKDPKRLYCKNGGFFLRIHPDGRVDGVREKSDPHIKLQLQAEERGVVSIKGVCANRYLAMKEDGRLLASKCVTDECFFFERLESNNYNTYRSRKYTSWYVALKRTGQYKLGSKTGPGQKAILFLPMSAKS
The nature of experiment [7]: JC-1 mitochondrial potential readout, lung cancer cells – cell-based, A549, JC-1 fluorescence, basal, 24 h, 100 nL, profiling panel (AID 1138).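 Note: A549 lung adenocarcinoma cells under basal conditions with no added stimulus; test concentration not given here.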 The conditions noted are these: higher = more signal.
The subject of a further experiment is Lefty1. As to the kind of experiment: Lefty1 protein binding to printed compounds – biochemical, small-molecule microarray, 635/667 nm fluorescence, primary screen (AID 1139). The conditions noted are these: fluorescence 635/667, higher = more signal.
The subject of experiment [8] is wheat germ agglutinin (Triticum aestivum), Alexa647-labelled. As to the kind of experiment: Alexa647-WGA lectin binding to printed small molecules – biochemical, small-molecule microarray, 635/667 nm fluorescence, artefact control for SMM control-protein annotation, profiling panel (AID 1140).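 Note: score merges 667 nm feature emission with signal to noise over triplicate slides.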 The conditions noted are these: WGA-A647 binding, 635 nm fluorescence, higher = more signal.

For experiment [9], the target named is Luciferin 4-monooxygenase (Photinus pyralis) (UniProt P08659). The experiment can be described thus: inhibition of purified Photinus pyralis luciferase – biochemical, luminescence, purified enzyme, 2006 set, primary screen (AID 1141).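 Note: cell-free assay with purified firefly luciferase at 100 ng per well in PBS; test concentration not given here.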 The conditions noted are these: purified firefly luciferase, SteadyGlo luminescence, 30 min; higher = more signal, called active from +8 up or from −8 down.
Sequence of Luciferin 4-monooxygenase (Photinus pyralis) (P08659 whole entry, looked up): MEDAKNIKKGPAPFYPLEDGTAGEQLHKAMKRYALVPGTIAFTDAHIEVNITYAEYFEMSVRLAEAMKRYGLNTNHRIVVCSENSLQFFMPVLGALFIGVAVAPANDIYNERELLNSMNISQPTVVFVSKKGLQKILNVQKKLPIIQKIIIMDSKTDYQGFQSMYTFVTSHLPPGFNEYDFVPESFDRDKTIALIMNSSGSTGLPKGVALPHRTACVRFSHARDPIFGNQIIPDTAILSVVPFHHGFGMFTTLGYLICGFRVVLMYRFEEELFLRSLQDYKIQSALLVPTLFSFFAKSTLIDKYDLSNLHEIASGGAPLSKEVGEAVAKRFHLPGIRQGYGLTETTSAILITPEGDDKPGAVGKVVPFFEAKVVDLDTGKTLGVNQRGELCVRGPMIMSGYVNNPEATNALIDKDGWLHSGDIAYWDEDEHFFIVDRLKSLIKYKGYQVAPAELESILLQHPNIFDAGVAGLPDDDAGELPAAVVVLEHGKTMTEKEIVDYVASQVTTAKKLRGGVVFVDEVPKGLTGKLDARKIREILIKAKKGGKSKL

Experiment [10] has as its system Wnt5a (protein binding on small-molecule microarray). The experiment can be described thus: small molecules binding Wnt5a protein – biophysical, small-molecule microarray, 635/667 nm fluorescence, primary screen (AID 1142).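 Note: fluorescence read at 667 nm with signal to noise per printed feature.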 The conditions noted are these: 635 nm fluorescence, higher = more signal.
The nature of experiment [11]: ATP-based viability of Huh7 replicon cells – cell-based, CellTiter-Glo luminescence, basal, 48 h, cytotoxicity control for HCV replication inhibitor project, primary screen (AID 1143).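 Note: Huh7 hepatoma cells carrying a hepatitis C replication reporter with no stimulus; test concentration not given here.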 The conditions noted are these: higher = more signal, called active from +8 up or from −8 down. For orientation: Replicon systems follow genome replication, usually without infectious particles.

A short description of experiment [12]: basal CRE-LacZ reporter activity in PC12 – cell-based, unstimulated, primary screen (AID 1145). The conditions noted are these: no forskolin, luminescence, 4.5 h, higher = more signal, called active from +8 up or from −8 down.
The nature of experiment [13]: forskolin-driven CRE-LacZ activity in PC12 – cell-based, CRE-LacZ reporter, forskolin-stimulated, primary screen (AID 1146).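 Note: PC12 cells with 6xCRE LacZ reporter stimulated by forskolin 10 µM; beta-galactosidase reporter signal reflecting CREB driven transcription.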 The conditions noted are these: luminescence, 4.5 h, higher = more signal, called active from +8 up or from −8 down.
The target in experiment [14] is Streptavidin (Streptomyces avidinii) (UniProt P22629). As to the kind of experiment: compounds binding control protein streptavidin – biophysical, small-molecule microarray, 635/667 nm fluorescence, artefact control for SMM compound annotation, primary screen (AID 1147).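 Note: signal reflects streptavidin binding to arrayed compounds as a control protein.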 The conditions noted are these: higher = more signal.
Sequence of Streptavidin (Streptomyces avidinii) (P22629 whole entry, looked up): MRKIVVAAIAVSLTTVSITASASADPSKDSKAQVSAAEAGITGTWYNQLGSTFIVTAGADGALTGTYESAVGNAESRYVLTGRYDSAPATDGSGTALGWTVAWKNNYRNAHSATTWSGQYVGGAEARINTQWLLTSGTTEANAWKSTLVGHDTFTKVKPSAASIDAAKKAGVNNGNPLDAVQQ
Experiment [15] can be described thus: probe aInhba binding on compound microarray – biochemical, small-molecule microarray, 635/667 nm fluorescence, primary screen (AID 1148).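 Note: score merges 667nm spot fluorescence with signal-to-noise for antibody binding to printed compounds.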 The conditions noted are these: higher = more signal.
Experiment [16] deals with Torsin-1A (Homo sapiens) (UniProt O14656). The experiment can be described thus: TOR1A wild-type binding on microarray – cell lysate, small-molecule microarray, lysate, 635/667 nm, primary screen (AID 1149). The conditions noted are these: COS7 hTOR1A-WT lysate, 635 nm fluorescence, higher = more signal.
Sequence of Torsin-1A (Homo sapiens) (O14656 whole entry, looked up): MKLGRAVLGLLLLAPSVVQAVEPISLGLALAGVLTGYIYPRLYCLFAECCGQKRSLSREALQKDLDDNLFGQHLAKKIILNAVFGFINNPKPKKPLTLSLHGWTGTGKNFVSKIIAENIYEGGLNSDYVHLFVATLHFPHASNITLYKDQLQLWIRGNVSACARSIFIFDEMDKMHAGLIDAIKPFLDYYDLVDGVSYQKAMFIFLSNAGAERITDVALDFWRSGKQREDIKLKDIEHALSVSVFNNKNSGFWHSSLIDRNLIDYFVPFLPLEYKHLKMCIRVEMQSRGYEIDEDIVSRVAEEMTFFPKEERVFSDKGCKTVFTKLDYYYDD
Experiment [17] has the same target. As to the kind of experiment: torsin A mutant lysate binding on microarrays – cell lysate, small-molecule microarray, COS7 lysate, 635/667 nm fluorescence, primary screen (AID 1150).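 Note: score pools 667 nm emission and signal to noise measuring lysate protein binding.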 The conditions noted are these: COS7 hTOR1A mutant lysate, 635 nm fluorescence, higher = more signal.
Experiment [18] concerns Sonic hedgehog protein (Shh). The experiment can be described thus: Sonic hedgehog microarray binding compounds – biochemical, small-molecule microarray, 635/667 nm fluorescence, primary screen (AID 1151).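 Note: Shh protein binding to compounds spotted on small-molecule microarray slides; score combines spot fluorescence intensity with signal-to-noise across triplicate slides.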 The conditions noted are these: 635 nm fluorescence, higher = more signal.
The nature of experiment [19]: Pseudomonas biofilm growth suppression – PAO1 strain, BacTiter-Glo luminescence, LB-PBS, primary screen (AID 1144). The conditions noted are these: P. aeruginosa PAO1 biofilm, 12 h, higher = more signal.

The structures appear in SMILES notation. Several values for one entry are separate records, joined by “and”; a condition that tells them apart may be missing. Equal entries are not always repeated. Activity calls are given as the source filed them. Unless noted, the rule behind the calls is not given here.

Sequence of Focal adhesion kinase 1 (Homo sapiens) (Q05397 whole entry, looked up): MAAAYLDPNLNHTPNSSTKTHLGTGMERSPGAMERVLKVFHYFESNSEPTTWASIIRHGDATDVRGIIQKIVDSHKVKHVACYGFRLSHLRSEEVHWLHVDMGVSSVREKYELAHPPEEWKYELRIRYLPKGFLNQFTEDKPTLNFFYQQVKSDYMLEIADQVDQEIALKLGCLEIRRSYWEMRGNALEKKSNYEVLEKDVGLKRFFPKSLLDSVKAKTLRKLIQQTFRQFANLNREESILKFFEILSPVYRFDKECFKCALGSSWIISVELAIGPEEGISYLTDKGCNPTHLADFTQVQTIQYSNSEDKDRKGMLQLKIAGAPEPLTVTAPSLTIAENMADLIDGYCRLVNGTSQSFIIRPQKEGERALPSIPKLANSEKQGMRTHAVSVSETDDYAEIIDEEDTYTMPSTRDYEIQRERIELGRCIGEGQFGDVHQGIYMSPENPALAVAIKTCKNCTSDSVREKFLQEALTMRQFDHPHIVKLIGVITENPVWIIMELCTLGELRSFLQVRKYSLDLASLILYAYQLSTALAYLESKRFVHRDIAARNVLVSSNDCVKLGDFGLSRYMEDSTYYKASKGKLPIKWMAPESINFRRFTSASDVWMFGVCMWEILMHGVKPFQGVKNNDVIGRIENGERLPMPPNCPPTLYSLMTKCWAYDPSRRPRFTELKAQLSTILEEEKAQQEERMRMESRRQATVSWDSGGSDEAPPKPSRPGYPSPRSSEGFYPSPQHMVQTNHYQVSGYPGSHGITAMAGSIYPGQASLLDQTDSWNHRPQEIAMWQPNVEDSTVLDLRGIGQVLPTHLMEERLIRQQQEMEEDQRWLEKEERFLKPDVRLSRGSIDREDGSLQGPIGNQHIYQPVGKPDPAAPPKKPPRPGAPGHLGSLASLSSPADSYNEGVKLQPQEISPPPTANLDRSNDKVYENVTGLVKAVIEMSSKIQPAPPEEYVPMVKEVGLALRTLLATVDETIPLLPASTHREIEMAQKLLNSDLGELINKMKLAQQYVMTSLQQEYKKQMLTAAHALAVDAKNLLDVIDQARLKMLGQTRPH

For `CC(C)N1CC=CC23O[C@@H]4C=CCCOC(=O)C4[C@H]2C(=O)N(C(C)CO)[C@@H]3C1=O` (some centres undefined), the composite z-score is 0.412 and -0.876 in [1]; -0.149 and -1.45 in experiment [2]; -0.214 and -0.327 in experiment [3]; -0.367 and -0.617 in [4]; -1.72 and -1.22 in experiment [5]; -1.55 and -0.107 in experiment [6]. Also, the composite z-score in the experiment on Lefty1 was -0.674 and -1.22; in [8], -0.759 and -1.45; in experiment [10], 0.797 and -0.143; in experiment [14], -0.55 and 1.17; in experiment [15] it was -0.128 and -0.176; with Torsin-1A (Homo sapiens) [16], 0.0687 and -0.403. In addition, the composite z-score with Torsin-1A (Homo sapiens) [17] is -0.0439 and 0.0427; in [18], -0.0042 and -0.188. Further, the z-score in experiment [7] was 0.615 and 0.4; in [9] it was -0.509 (inactive) and -0.916 (inactive); in [11] it was -0.909 (inactive) and 0.0354 (inactive); in experiment [12] it was -0.631 (inactive) and -0.753 (inactive); in experiment [13] it was -0.0522 (inactive) and -0.428 (inactive).
`CCN1C(=O)[C@H]2[C@H]3[C@H](O)[C@H](O)CC(=NNC(=O)OCc4ccc(OC)cc4)[C@H]3CC[C@H]2C1=O`: the composite z-score is 0.0442 in experiment [1]; 0.0241 in experiment [2]; 0.0983 in [3]; 0.171 in [4]; -0.699 in experiment [5]; -0.623 in experiment [6]. Further, the composite z-score was found to be 0.107 in the experiment with Lefty1; 0.77 in experiment [8]; 0.153 in [10]; 0.398 in experiment [14]; 0.124 in experiment [15]; 0.275 in the experiment with Torsin-1A (Homo sapiens) [16]. The composite z-score was -0.023 with Torsin-1A (Homo sapiens) [17] and -0.121 in experiment [18]. The z-score in experiment [7] is 0.647; in [9] it was -0.716 (inactive); in experiment [11] it was -0.0769 (inactive); in [19], 0.619 (inactive); in experiment [12], 0.344 (inactive); in [13], -0.287 (inactive).
For `C[C@@H]1CC[C@H]2C(=O)N3[C@@H](CC[C@@H](C)[C@@H]3c3ccc(-c4ccco4)cc3)C(=O)N2[C@H]1c1ccc(-c2ccco2)cc1`, the composite z-score was 2.61 and 1.86 in [1]; 1.22 and 0.674 in experiment [2]; 1.68 and -0.333 in experiment [3]; 1.01 and 0.912 in experiment [4]; 1.35 and 1.45 in experiment [5]; 0.882 and 1.36 in experiment [6]. Further, the composite z-score with Lefty1 is 1.24 and 1.32; in experiment [8], 1.22 and 1.11; in experiment [10], 0.178 and 0.544; in [14], 1.33 and 2.14; in [15], 0.0006 and 0.0895; with Torsin-1A (Homo sapiens) [16] it was 0.967 and 2.1. Further, the composite z-score was 0.411 and 1.47 in the experiment with Torsin-1A (Homo sapiens) [17]; 1.44 and 1.19 in experiment [18]. Also, the z-score in [7] was -0.764 and -0.575; in experiment [9], -2.93 (inactive) and -6.15 (inactive); in experiment [11], 0.234 (inactive) and 0.563 (inactive); in experiment [19], 0.598 (inactive); in experiment [12] it was -0.165 (inactive) and 0.651 (inactive); in experiment [13], 0.371 (inactive) and -0.248 (inactive).
For the compound `C=CCN(CCCCC)C(=O)C(c1cccs1)N(C(=O)/C=C\C(=O)O)c1c(Cl)cccc1CO` (centres undefined), the composite z-score was -2 and 0.586 in experiment [1]; -0.682 and -0.485 in [2]; -0.519 and -0.564 in [3]; -1.31 and -2.3 in experiment [4]; -1.36 and -2.16 in [5]; -2.06 and -2.71 in experiment [6]. Moreover, the composite z-score was -1.88 and -1.54 in the experiment with Lefty1; -1.74 and -0.357 in experiment [8]; -0.473 and -1.02 in [10]; -1.34 and -1.63 in [14]; -0.202 and -0.233 in experiment [15]; -2.37 and -3.28 with Torsin-1A (Homo sapiens) [16]. The composite z-score with Torsin-1A (Homo sapiens) [17] is -0.23 and -2.06; in experiment [18] it was -1.14 and -0.909. Further, the z-score in [7] is -0.634 and 0.534; in experiment [9] it was -0.0903 (inactive) and -0.46 (inactive); in experiment [11], 0.497 (inactive) and 0.165 (inactive); in experiment [19], 0.858 (inactive) and 2.29 (inactive); in experiment [12] it was 0.605 (inactive) and -0.212 (inactive); in experiment [13], 1.2 (inactive) and 0.266 (inactive).
